This excerpt belongs to a sample that is enriched for hits.
TTR transcr act: TTR transcription activators in neuroblastoma reporter cells, primary screen, cell-based, luminescence, SH-SY5Y, TTR promoter Gaussia luciferase. 100% = recombinant luciferase protein wells. activation, % at 16.7 µM. 92,000 compounds, 1.3% hits;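 active = activation above the mean of all tested compounds plus 3 SD, cut at about 9.5% in these data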;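 note: cells exposed to compounds for one day before reading; 0% = median of all test compound wells on the plate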
HuH7 TTR inh: TTR promoter reporter inhibitors in hepatoma cells, counter-screen for TTR transcription activator project, cell-based, luminescence, HuH7 hepatoma; inhibition, % at 16.7 µM; 1,100 compounds, 4% hits; HuH7 TTR promoter-Gaussia luciferase reporter; AID 1117279, 2014; shares compounds with TTR transcr act;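 active = average inhibition above the solvent-only control wells' mean plus 3 SD, cut at about 15% in these data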;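 note: 0% = cells with DMSO only and 100% = cells with inhibitor control FD; inhibitors lower well luminescence so higher value means more inhibition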
TTR act confirm: TTR transcription activators, retest, confirmation, cell-based, luminescence, SH-SY5Y, triplicate; shares compounds with TTR transcr act; SHSY5Y TTR promoter Gaussia luciferase; 100% = purified Lucia enzyme wells, no cells; activation, % at 16.7 µM; 1,100 tested, under 10 active; AID 1117280, 2014;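 active = mean activation above a set limit taken from the earlier primary screen, cut at about 11% in these data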;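 note: 0% = DMSO-treated cells and 100% = recombinant Lucia luciferase without cells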
* marks the source's active call; other numbers are inactive results.

SMILES	TTR transcr act	others
O=[N+]([O-])c1ccccc1OCc1nc(-c2cccs2)no1	12*	HuH7 TTR inh=-9;TTR act confirm=1
COc1cccc(NC(=S)N(Cc2cccc(Br)c2)CC2CCC(C(=O)O)CC2)c1 (centres undefined)	1
CN(C)NC(=O)c1cccc(Cl)c1	3
CC(=O)c1ccc(NC(=O)C(C)OC(=O)C2CC(=O)N(c3ccc4c(c3)OCCO4)C2)cc1 (centres undefined)	2
COc1cc(NC(=O)c2ccccc2OCc2ccccc2)cc(OC)c1OC	-1
C[C@H]1COc2cc(N3CCSCC3)ccc2S(=O)(=O)N1C	0
CC1(C)CC(=O)C(C=NCCN2CCN(C(=O)CCl)CC2)=C(O)C1	12*	HuH7 TTR inh=2;TTR act confirm=-2
O=C(/C=C\c1ccco1)NC(=S)Nc1ccccc1O	0
Cc1ccc(-c2nc3ncccn3c2NC(=O)c2ccc(F)cc2)cc1	0
CCc1ccc2c(CSc3nnnn3C)cc(=O)oc2c1	0
Cn1cnc(Sc2ncnc3nc[nH]c23)c1[N+](=O)[O-]	38*	HuH7 TTR inh=0;TTR act confirm=0
Cc1ccc(S(=O)(=O)N2c3ccccc3C[C@H]2CC=C(c2ccccc2)c2ccccc2)cc1	1
Cc1cc(C)n2nc(C(=O)OCC(=O)c3ccccc3)nc2n1	0
Cc1ccc(OP(=O)(Nc2c(C)n(C)n(-c3ccccc3)c2=O)Oc2ccc(C)cc2)cc1	1
Nc1[nH]c(C(=O)c2ccccc2)c(-c2ccc(Br)cc2)c1C(=O)NCCCN1CCOCC1	3
CCC[C@H]1[C@@H](OC(=O)NCc2ccc(C)cc2)CC[C@@]23CCCN2C(=O)CCC[C@@H]13	1
Cc1ccc(NCN2C(=O)C3CC=C(Cl)CC3C2=O)cc1 (centres undefined)	0
CCN1C(=O)c2cccc3c(S(=O)(=O)N4CCC(C)CC4)ccc1c23	0
CC1CCCCC1NC(=O)c1ccc(NC2=NC3CS(=O)(=O)CC3S2)cc1 (centres undefined)	0
O=C(CNC(=O)c1ccccc1)OC1CCCCC1	1
CN1CCN(C(=S)NCCc2ccccc2)CC1	11*	HuH7 TTR inh=-14;TTR act confirm=-1
Cc1ccc(C(=O)NCCNC(=O)c2ccc(C)nc2)cc1	1
CCOC(=O)N1CCN(C(=O)C[C@H]2C[C@@]3(C(=O)OC)C(=C[C@H](C4CCCC4)O[C@@H]3C)N(Cc3ccco3)C2=O)CC1	1
NC(=O)C1CCN(c2nc(-c3ccc(OCc4ccccc4)cc3)cs2)CC1	-2
O=C(c1nc2ccccn2c1CN1CCCC(O)C1)N1CCN(C2CCCCC2)CC1 (centres undefined)	0
SMILES	TTR transcr act	others
Cn1c(=O)c2cc3ccccc3nc2n(C)c1=O	0
C[C@@H]1CN([C@H](C)CO)C(=O)CCCn2cc(nn2)CO[C@H]1CN(C)S(=O)(=O)c1ccc(Oc2ccccc2)cc1	17*	HuH7 TTR inh=-5;TTR act confirm=-1
C[C@H](O)Cc1cc2ccccc2c(=O)o1	-1
O=C(Cn1ccccc1=O)c1cccs1	17*	HuH7 TTR inh=-12;TTR act confirm=-1
COc1cccc(C2c3c(ncn(-c4ccccc4)c3=N)Oc3ccc4ccccc4c32)c1OC (centres undefined)	2
Oc1ccc(C[C@@H]2CNCCN2CC2(c3ccccc3)CC2)cc1	-2
CCCC[C@@H]1C(=O)N2N=Cc3cc4ccccc4cc3[C@H]2N2N=Cc3cc4ccccc4cc3[C@@H]12	-5
Cc1ccccc1CN1CCCCC(NC(=O)C2CCC2)C1=O (centres undefined)	0
O=C(/C=C\N1CCOCC1)c1ccc(Br)cc1	12*	HuH7 TTR inh=-7;TTR act confirm=1
CCn1c(=O)c(C)nn2c3ccccc3nc12	-1
CC(=O)Nc1ccc(C(C#N)=Cc2ccc(N(C)CCC#N)cc2)cc1	1
CCOc1cc(CO)c(Br)cc1OCC(=O)O	1
Cc1cc(C(=O)N/N=C/C=C/c2ccccc2)n[nH]1	-2
CC(C)CCN(C(=O)c1ccncc1)c1c(N)n(Cc2ccccc2)c(=O)[nH]c1=O	2
Cc1cc(C)c(OCC(=O)Nc2ccccc2N2CCOCC2)c(C)c1	-2
O=C1[C@H]2[C@@H](/C=C/c3ccccc3)N3C(=O)CN(CC4CC4)C(=O)[C@@]3(Cc3ccccc3)[C@H]2C(=O)N1c1ccccc1	-1
CC1(C(=O)Nc2ccc3ccccc3c2)CCC(=O)N1C1CCN(Cc2ccccc2)CC1 (centres undefined)	-1
COc1ccc(OC)c(N=C(C)C2=C(O)COC2=O)c1	0
O=C(N/N=C\C=C\c1ccco1)c1cncc(Br)c1	13*	HuH7 TTR inh=-2;TTR act confirm=0
O=C(NCc1ccc(F)cc1F)[C@@H]1CCCN1C(=O)[C@@H]1CCCN1C(=O)c1ccc(Cl)cc1	2
CCOC(=O)[C@@]12CCC3=C1N(CCC3)C(=O)[C@H](CC(=O)NCc1ccc(C)o1)C2	-1
CCCCn1c(N)c(N(CCC(C)C)C(=O)COC(=O)c2cccnc2SC)c(=O)[nH]c1=O	0
Cc1ccc(C2CC(c3ccccc3)=NN2C(=S)Nc2ccccc2)o1 (centres undefined)	11*	HuH7 TTR inh=25*;TTR act confirm=0
Cn1c(CCC(=O)Nc2cc(S(C)(=O)=O)ccc2Cl)nc2cc(S(=O)(=O)N3CCOCC3)ccc21	0
CCOC(=O)CCCNC(=O)O[C@@H]1CC[C@@]23CCCN2C(=O)CCC[C@H]3C1	4
SMILES	TTR transcr act	others
FC(F)(F)c1cc(CNC2CCC23CCC(c2ccccc2)CC3)ccc1Cl (centres undefined)	-1
O=C(Cc1ccccc1)NN1C(=O)C2C3C=CC(C3)C2C1=O (centres undefined)	2
O=C(Nc1cc(C(F)(F)F)cc(C(F)(F)F)c1)O[C@@H]1c2ccccc2[C@@H]2Cc3csc[n+]3[C@H]12	-1
CCOC(=O)c1cc(/C(C)=N/OC(=O)c2ccc(Cl)cc2)on1	9.8*	HuH7 TTR inh=-8;TTR act confirm=-1
O=C(OCC#CCSc1nnc(-c2cccc3ccccc23)o1)c1csc2ccccc12	0
CC(OP(=O)(O)C(NC(=O)[C@H](Cc1ccc(O)cc1)NC(=O)OC(C)(C)C)C(C)C)C(=O)O (some centres undefined)	1
NC(=O)COC(=O)c1cc(=O)[nH]c2ccccc12	0
COC(=O)c1ccc(COC(=O)c2cccnc2Cl)cc1	-1
Cc1cccc(C)c1Oc1nc(-c2ccccc2)ncc1S(=O)(=O)c1ccccc1	27*	HuH7 TTR inh=-4;TTR act confirm=0
CC(=O)OCCN(C)c1cc(SC(C)C)c2nonc2c1[N+](=O)[O-]	18*	HuH7 TTR inh=1;TTR act confirm=0
CCOC(=O)Cc1csc(NC(=O)CCC(=O)O)n1	2
COc1cccc(-c2cc3nc4c(c(N5CCC6(CC5)OCCO6)n3n2)CCC4)c1	1
CSc1nnnn1-c1ccc(C(=O)O)cc1	19*	HuH7 TTR inh=-7;TTR act confirm=0
Cc1cccc(NC(=O)CCCSc2nc3ccccc3[nH]2)c1	1
COc1cc(C(F)(F)F)c(C(=O)NCc2cccc(Cl)c2)cn1	0
Cc1ccc(CN2CCCCC(NC(=O)Nc3ccccc3)C2=O)cc1 (centres undefined)	-2
CN(C(=O)[C@@H](C1CC1)[C@@H](O)c1ccc2ccccc2c1)c1ccccc1	-1
C=CCSc1nnc2c(n1)OC(C)=Nc1ccc(Br)cc1-2	-1

Assay outcomes deposited in PubChem by The Scripps Research Institute Molecular Screening Center.
